# Screening data deposited in PubChem BioAssay by National Center for Advancing Translational Sciences (NCATS).
# Sampled rows, rich in hits. Any-hit rate of the full collection: about 4.7%.
# TRHR PAM: allosteric enhancers of human TRH receptor; TRHR cells, fluo-8 calcium fluorescence, EC20 TRH enhancement; enhancement, % at 2 µM; 360,000 compounds, 0.66% hits; in the data active means enhancement above about 30%; further: 0% is about no effect
#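 Enhancer read-out: after compound pinning and an initial kinetic agonist-mode read, an EC20 of TRH (10 nM final) was injected and fluo-8 calcium signal (Ex 480/Em 530) followed at 1 s/cycle for 100 cycles in TRHR-expressing cells.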
# TRHR agonist: TRH receptor (human) agonism; P34981; TRHR cells, calcium flux fluo-8, FDSS agonist mode; activation, % at 2 µM; 360,000 compounds, 0.18% hits; AID 493084; further: 0% is about no effect
#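 Read-out: compound-evoked intracellular calcium rise in TRHR cells, fluo-8 dye, kinetic FDSS fluorescence at 1 s/cycle following a 10-cycle baseline. Cells cultured overnight before dye loading (30 min–1.5 h, RT).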
# D1 antag: blocks dopamine activation of the human D1 receptor. HEK293 TREx D1 cells, calcium flux, dopamine EC80; stronger effect = lower value. activity change, negative = inhibition, % at 10 µM. 360,000 compounds, 3.2% hits. AID 504652; in the data active means activity change below about -30%; further: on the % scale 0 is the no-effect control and ±100 the full control effect
# Target sequence (P21728 whole entry, looked up): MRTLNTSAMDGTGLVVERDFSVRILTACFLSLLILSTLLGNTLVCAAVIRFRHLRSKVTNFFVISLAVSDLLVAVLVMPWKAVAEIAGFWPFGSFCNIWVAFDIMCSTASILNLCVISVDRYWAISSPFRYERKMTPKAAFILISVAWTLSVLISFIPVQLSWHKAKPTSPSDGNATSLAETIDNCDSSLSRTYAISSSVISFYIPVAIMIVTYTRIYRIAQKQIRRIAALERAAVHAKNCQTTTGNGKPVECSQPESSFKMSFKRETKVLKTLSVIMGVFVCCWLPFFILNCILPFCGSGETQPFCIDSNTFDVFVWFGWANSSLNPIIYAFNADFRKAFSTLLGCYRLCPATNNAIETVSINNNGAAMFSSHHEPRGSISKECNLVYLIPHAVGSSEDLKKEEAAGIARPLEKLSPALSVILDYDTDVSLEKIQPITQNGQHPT
#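 Compound effects on dopamine-evoked calcium signalling were measured in tetracycline-induced HEK293 Trex D1 cells. Dopamine at EC80 followed a 180 s compound pre-read, and fluorescence was tracked kinetically for 180 s more.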
# D1 ag: agonists of human D1 dopamine receptor; P21728; HEK293 T-REx D1 cells, calcium flux, agonist mode; activation, % at 2 µM; 360,000 compounds, 1% hits; AID 504660; further: 0% is about no effect
#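 Inducible HEK293 T-REx D1 cells, force-coupled to calcium signalling, were plated at 4000 cells/well with tetracycline and held overnight at 30 C. After no-wash calcium dye loading, compound-evoked calcium rise over 180 s flagged agonists.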
# D1 potentiator: human D1 dopamine receptor positive modulation; 360,000 compounds, 0.036% hits; potentiation, % at 10 µM; P21728; HEK293 TREx D1 cells, calcium flux, dopamine EC20 potentiation; in the data active means potentiation above about 30%; further: 0% is about no effect
# * hit, by the source's call; / = no result shown; ! = a repeat was not active. Unless noted, no stated cut-off is given here; in the data, active means activation above about 30%; inactive means the rest.
SMILES,TRHR PAM,TRHR agonist,D1 antag,D1 ag,D1 potentiator
CC(=O)c1cccc(NC(=O)COc2cc(C)on2)c1,3.6,-0.2,7.8,0.4,-3.3
COc1ccc(N2CC(C(=O)OCC(=O)Nc3cccc(C)c3C)CC2=O)cc1 (stereo not given),5.5,-0.3,-7.2,-0.9,1.8
COc1ccc(S(=O)(=O)c2nnn(-c3ccccc3F)c2C)cc1,-3.9,-0.2,-8.2,10.0,-3.6
CCc1ccc(NC(=O)Cn2cnc3nc4c(cc3c2=O)CCCC4)cc1,14.9,-0.6,-32.4*,5.6,-3.3
Cc1ccc(C(=O)OCC(=O)c2c[nH]c3ccccc23)cc1NC(=O)c1ccco1,1.5,0.8,/,0.7,-0.9
CCOC(=O)c1c(NC(=O)c2nc(S(C)(=O)=O)ncc2Cl)sc(C(C)=O)c1C,-11.0,-1.2,-31.2*,1.1,2.0
CC(=O)c1ccc(NC(=O)COC(=O)c2ccc(F)cc2F)cc1,3.7,-0.2,-3.2,3.7,-1.2
COc1cc(-c2c(C(C)=O)c(C)nc3c2C(=O)c2ccccc2-3)cc(OC)c1OC,-8.6,0.0,2.6,-1.2,0.5
COc1ccc(CC2(CO)CCN(Cc3cnn(-c4ccc(F)cc4)c3)CC2)cc1,1.2,3.1,-29.2,47.0*,-4.5
CCc1ccccc1N(CC(=O)OC)S(C)(=O)=O,0.6,-1.4,1.4,2.6,-3.5
COc1cc(/C=C/C(=O)c2ccc3c(c2)OCO3)cc(Cl)c1O,22.2,196.6*,-22.3,246.3*,/
O=C(Nc1ccncc1)Nc1ccc(Br)cc1Cl,-3.8,1.0,-33.8*,3.9,-6.6
CCOC(=O)c1c(C)[nH]c(C(=O)NCc2ccco2)c1C,3.1,0.1,-71.4*,0.2,-6.5
N#Cc1c(N)nc(N2CCCC2)c(C#N)c1-c1ccc(Cl)cc1,-9.3,-0.7,-56.6*,3.3,-13.1
CCC1Cc2c(nc(N)c3c(N)nc(N4CCCCC4)c(C#N)c23)O1 (stereo not given),-13.8,0.2,-30.9*,0.3,-5.0
COc1ccc(-c2noc(N3CCC(C(=O)Nc4cccc(C)c4C)CC3)n2)cc1,3.8,-0.3,-20.4,-0.1,-2.5
Cc1ccc(-c2noc(C3CCCN(C(=O)c4c(F)cccc4F)C3)n2)cc1 (stereo not given),-4.8,-1.2,-10.5,3.1,-3.2
CCOC(=O)N1CCC(NC(=O)c2ccc3c(c2)N(Cc2ccc(F)cc2)C(=O)c2ccccc2S3=O)CC1 (stereo not given),37.3*,1.0,2.5,2.2,-1.5
CC(C)c1cc(-c2nc(-c3ccc(Cl)cc3)no2)n[nH]1,0.5,0.7,-38.1*,1.4,-5.5
CCCCC(CC)C(=O)Nc1cc(C(=O)NCCC)ccc1N1CCC2(CC1)CC(c1ccccc1)=NO2 (stereo not given),37.6*,0.2,-16.0,2.7,3.8
N/C(=N\NC(=O)c1cccs1)c1cc2ccccc2oc1=O,3.2,-0.8,-13.0,1.7,-1.6
Cc1ccc(S(=O)(=O)N2CCN(Cc3noc(CCC(=O)N4CCCCC4)n3)CC2)c(C)c1,-1.8,0.3,-9.0,7.0,-2.2
COc1ccc(-c2noc(CSc3nc4ccccc4c(=O)n3-c3ccc(C)cc3)n2)cc1,33.4*,0.4,6.2,6.2,-0.7
C/C(CC(=O)Nc1cccc(Cl)c1Cl)=N\NC(=O)c1ccccc1C,0.3,0.2,-43.1*,2.9,-7.0
CCc1nc(NC(C)(C)C)c2cnn(-c3ccccc3)c2n1,-5.4,0.8,32.1,32.4*,5.7
SMILES,TRHR PAM,TRHR agonist,D1 antag,D1 ag,D1 potentiator
COc1cc(-c2noc(-c3cc(C(C)C)[nH]n3)n2)cc(OC)c1OC,-0.4,0.2,0.3,1.3,2.5
O=C(COc1ccc(C(=O)NCc2cccnc2)cc1)Nc1cccc(C(F)(F)F)c1,3.5,0.0,-24.3,11.6,-2.2
O=C(Nc1ccccc1C(=O)OCc1cc(=O)n2ccsc2n1)c1ccc(Cl)cc1,-6.1,0.7,3.3,-2.1,0.4
Cn1c(-n2cccc2)c(-c2c(-c3ccccc3)[nH]c3c2c(=O)n(C)c(=O)n3C)c(=O)n(C)c1=O,4.4,-1.0,3.6,-0.3,-0.5
CCOC(=O)C1=C(C)NC(=O)NC1c1ccc(N(C)C)cc1 (stereo not given),1.0,0.4,-30.8*,0.5,-9.3
CCc1nc(SCC(=O)N2CCOCC2)c2c(=O)n(C)c(=O)n(C)c2n1,4.7,-1.6,-3.9,4.4,0.5
COc1ccc(NC(=O)CCS(=O)(=O)c2ccc(Br)s2)cc1,3.9,-0.8,-37.4*,0.1,-4.3
O=C(Cc1ccc2c(c1)OCCO2)N1CCN(S(=O)(=O)c2cccs2)CC1,-2.8,-0.1,-34.9*,15.2,-12.2
CCc1ccc(-n2nc(C)c3c(C(=O)Nc4cccc(C(F)(F)F)c4)cc(C)nc32)cc1,-5.7,1.7,-35.3*,9.4,-5.8
COc1ccccc1CNC(=O)CN1C(=O)NC2(CCCc3ccccc32)C1=O (stereo not given),-5.8,0.3,-37.9*,1.6,-10.8
CCc1ccc(Sc2cc(C(=O)NCCCN3CCC(C)CC3)c3ccccc3n2)cc1,7.9,0.6,-20.9,29.5,0.1
COCCN=C1N[C@@H](c2ccc(Br)cc2)C(C(=O)OC)=C(C)N1Cc1ccccc1,19.7,0.3,-33.7*!,33.8*!,-4.0
CC(Sc1nc(=O)cc(N)n1CCc1ccccc1)C(=O)Nc1ccc(Cl)cc1 (stereo not given),6.8,0.5,-33.4*,16.3,-1.8
CCN1CCC(N(Cc2ccc(F)cc2)C(=O)Nc2cccc(C(F)(F)F)c2)CC1,2.6,3.1,-24.6,100.2*,0.0
Cn1nc(C(F)(F)F)c(CN2CC(C)(C)C2=O)c1N1CCOCC1,-5.0,0.0,-30.7*,0.2,-5.2
O=C(NCCCN1CCCCCC1)c1ccc2c(c1)sc1nc(-c3ccccc3)cn12,13.9,0.3,-12.5,1.7,3.9
CCCNC(=O)C(Cc1cccc(C#N)c1)NC(=O)c1ccc(C#N)cc1 (stereo not given),2.4,-0.6,8.6,-1.1,1.6
COc1ccc(OC)c(S(=O)(=O)Nc2cc3c(cc2C)n(C)c(=O)c(=O)n3C)c1,1.1,0.2,10.2,1.9,-4.0
CCc1nn(CC(=O)NC(C)CC)c(=O)c2cc3occc3n12 (stereo not given),1.5,0.7,12.5,0.6,-3.0
Cc1ccc(S(=O)(=O)CNC(=S)c2ccc3ccccc3c2)cc1,-2.4,0.6,-11.4,0.7,-5.5
Cc1cc(=O)n2nc(N3CCC(C(=O)Nc4ccc(C)c(Cl)c4)CC3)sc2n1,1.4,-2.1,6.5,-2.5,-1.8
C/C(=C\C(=O)c1ccc(Br)cc1)NCc1ccc(C)cc1,39.9*,-0.1,1.7,1.0,-7.6
COc1ccc2cnn(Cc3ccccc3)c(=O)c2c1OC,13.6,-0.7,-11.0,2.9,-0.2
